The source of these data is PubChem BioAssay (Tox21).

“And” between values parts separate entries of the source, which are not always exact repeats. Identical values can stand only once. Unmarked numbers belong to inactive results. Inconclusive results are not listed. The source made the active and inactive calls. Unless noted, calls come from the whole dose curve; as a rule, active = well fitted curve in the direction sought with a large enough effect in the repeat runs; inconclusive = weak or mixed curves; inactive = no such curve, though single readings can be large; an effect the other way counts as inactive or inconclusive.

Experiment [1] deals with Thyrotropin receptor (Homo sapiens) (UniProt P16473). Kind of experiment: qHTS assay to identify small molecule antagonists of the thyroid stimulating hormone receptor (TSHR) signaling pathway (AID 1259385; calls by dose curve; note: nearly all actives have a fitted effect of over 20% in size). The method in brief: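 TSHR-HEK293 cells were plated and held 18 h at 37C/5% CO2, then given compound plus Ro20-1724 and stimulated with TSH at 1.5 ng/mL final. After 30 min at room temperature, cAMP was detected with cAMP-d2/anti-cAMP-cryptate (1 h) by fluorescence.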
Thyrotropin receptor (Homo sapiens), sequence (P16473 whole entry, looked up): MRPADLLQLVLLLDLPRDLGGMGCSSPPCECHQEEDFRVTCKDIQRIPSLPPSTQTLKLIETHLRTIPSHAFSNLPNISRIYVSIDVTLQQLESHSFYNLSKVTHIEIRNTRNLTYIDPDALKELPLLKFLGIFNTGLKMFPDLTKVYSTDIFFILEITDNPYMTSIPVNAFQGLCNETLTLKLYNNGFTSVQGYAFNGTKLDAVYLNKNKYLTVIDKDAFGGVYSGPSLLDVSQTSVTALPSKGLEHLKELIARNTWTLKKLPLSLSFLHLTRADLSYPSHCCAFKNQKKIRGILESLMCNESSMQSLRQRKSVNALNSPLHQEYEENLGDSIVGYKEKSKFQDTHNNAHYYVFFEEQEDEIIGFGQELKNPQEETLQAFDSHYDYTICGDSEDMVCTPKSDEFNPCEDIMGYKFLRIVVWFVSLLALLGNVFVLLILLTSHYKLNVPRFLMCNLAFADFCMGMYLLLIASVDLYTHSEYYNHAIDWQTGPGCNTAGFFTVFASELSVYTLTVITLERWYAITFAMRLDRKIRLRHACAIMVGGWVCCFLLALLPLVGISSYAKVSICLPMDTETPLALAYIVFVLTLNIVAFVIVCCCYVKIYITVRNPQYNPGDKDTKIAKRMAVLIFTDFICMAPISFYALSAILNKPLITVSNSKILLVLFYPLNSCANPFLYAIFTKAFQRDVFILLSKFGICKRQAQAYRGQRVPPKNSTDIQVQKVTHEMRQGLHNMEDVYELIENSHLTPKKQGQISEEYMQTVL
In general terms: Quantitative high-throughput screening tests each substance at several concentrations.

A short description of experiment [2]: qHTS assay to identify small molecule agonists of the estrogen receptor alpha (ER-alpha) signaling pathway in the presence of an antagonist - cell viability counter screen (AID 1259386).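 Note: series mostly up to about 92 µM; cells exposed to compounds for 22 h at 37 °C before the viability read; nearly all actives have a fitted effect of over 30% in size.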 The method in brief: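 Fluorescent CellTiter-Fluor viability signal from VM7Luc4E2 cells, with the reagent added during the final hour of a 22hr compound exposure at 37C in the presence of 10.0nM ICI-182,780.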

Experiment [3] in a line: qHTS assay to identify small molecule antagonists of the progesterone receptor (PR) signaling pathway - cell viability counter screen (AID 1346798). Note: series mostly up to about 92 µM; nearly all actives have a fitted effect of over 50% in size. An outline of the steps:
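Viability was determined by ATP-based luminescence (CellTiter-Glo) in PR-UAS-bla HEK293T cells cultured in 2% charcoal-stripped serum and incubated 16 hr with compounds under R5020 stimulation.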

A short description of experiment [4]: qHTS assay to identify small molecule agonists of the progesterone receptor (PR) signaling pathway - cell viability counter screen (AID 1346799; calls by dose curve; note: nearly all actives have a fitted effect of over 45% in size). The method in brief:
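Viability was scored by ATP luminescence (CellTiter-Glo, 30 min, room temperature) in the same wells used for the reporter readout, after 16 hr compound exposure of PR-UAS-bla HEK293T cells.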

The nature of experiment [5]: qHTS assay to identify small molecule agonists of the TGF-beta/Smad signaling pathway - cell viability counter screen (AID 1346829). Note: top concentration of the series differs between compounds; nearly all actives have a fitted effect of over 45% in size. The method in brief:
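CellTiter-Glo luminescence readout; SBE-bla HEK 293T cells, overnight plating, compound 5 hr at 37 C/5% CO2, then bla substrate 2 hr RT, then CellTiter-Glo 30 min RT.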

Experiment [6] can be described thus: qHTS assay to identify small molecule agonists of the TGF-beta/Smad signaling pathway (AID 1346859; active = well fitted activation curve with a large enough effect in the signal ratio in the repeat runs, not every such curve was filed as active; the % refers to the signal ratio; note: series mostly up to about 77 µM). The method in brief:
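Dual-wavelength fluorescence (460/530 nm emission) quantified beta-lactamase expression under the Smad binding element in HEK 293T cells following 5 hr compound treatment at 37 C.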

Experiment [7] concerns the target Thyrotropin-releasing hormone receptor (Homo sapiens) (UniProt P34981). Kind of experiment: qHTS assay to identify small molecule antagonists of the thyrotropin-releasing hormone receptor (TRHR) signaling pathway (AID 1346877; active = well fitted inhibition curve with a large enough effect in the repeat runs, not every such curve was filed as active; note: series mostly up to about 51 µM). An outline of the steps:
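In this cell-based calcium flux format, HEK293 cells expressing TRHR received test compound for 5 min before the agonist TRH (1 nM final). Dye loading lasted 2 h at 37 °C.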

The target is the same in experiment [8]. As to the kind of experiment: qHTS assay to identify small molecule agonists of the thyrotropin-releasing hormone receptor (TRHR) signaling pathway (AID 1346891; calls by dose curve; note: series mostly up to about 58 µM). The method in brief: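 Kinetic fluorescence (3 min, 1 s intervals) reported intracellular calcium after compound transfer onto TRHR-Hek293 cells pre-loaded with dye for 2 h at 37 °C.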
A short description of experiment [9]: Human pregnane X receptor (PXR) small molecule agonists, qHTS cell viability counter screen (AID 1346977). Note: nearly all actives have a fitted effect of over 50% in size. The method in brief: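 HepG2 cells stably carrying the PXR-Luc reporter are cultured with 5% charcoal-stripped FBS and treated with compounds for 24hr. CellTiter-Fluor is added at 23hr and fluorescence is read after 1hr.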
Experiment [10] in a line: Caspase-3/7 induction in HepG2 cells by small molecules, qHTS cell viability counter screen (AID 1346981). Note: series mostly up to about 92 µM; nearly all actives have a fitted effect of over 30% in size. An outline of the steps:
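Counter screen for cytotoxicity: HepG2 exposed 16 hr to compounds, then CellTiter-Fluor viability signal (fluorescence, 1 hr reagent incubation).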

In experiment [11] the target is Nuclear receptor subfamily 1 group I member 2 (Homo sapiens) (UniProt O75469). As to the kind of experiment: Human pregnane X receptor (PXR) small molecule agonists, qHTS assay (AID 1346982). Note: nearly all actives have a fitted effect of over 35% in size. Note: potency is the fitted concentration of half-maximal effect. The method in brief:
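Luminescence (ONE-Glo, 30 min RT) after 24 hr compound exposure of PXR-Luc HepG2 cells; cells rested 5 hr post-plating in 5% charcoal-stripped FBS medium.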

Experiment [12] has as its target Progesterone receptor (Homo sapiens) (UniProt P06401). Kind of experiment: qHTS assay to identify small molecule antagonists of the progesterone receptor (PR) signaling pathway (AID 1346795; active = well fitted inhibition curve with a large enough effect in the signal ratio in the repeat runs, not every such curve was filed as active; the % refers to the signal ratio). The method in brief:
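After 6 hr plating at 37C in 2% stripped-serum medium, PR-UAS-bla HEK293T cells got compounds, then 1 nM R5020. Sixteen hours later, LiveBLAzer substrate was applied for 2 hr at room temperature and fluorescence was recorded.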

Experiment [13] in a line: qHTS assay to identify small molecule antagonists of the TGF-beta/Smad signaling pathway - cell viability counter screen (AID 1346824). Note: nearly all actives have a fitted effect of over 50% in size. The method in brief: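 SBE-bla HEK 293T cells were plated overnight at 37 C, then given compounds in DMSO plus TGF-beta1 (added as 0.25 ng/mL solution) for 5 hr. After the bla read, CellTiter-Glo was added to the same wells and luminescence read after 30 min at room temperature.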

A short description of experiment [14]: Caspase-3/7 induction in HepG2 cells by small molecules, qHTS assay (AID 1346978). Note: nearly all actives have a fitted effect of over 15% in size. An outline of the steps:
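Wild-type HepG2 cells (2,000/well) were settled 5 h at 37 C, 5% CO2, then exposed to compounds in DMSO for 17 h. Caspase-3/7 activity was read by luminescence 30 min after adding Caspase-Glo 3/7 reagent at room temperature.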

Experiment [15] is described as follows: Caspase-3/7 induction in CHO-K1 cells by small molecules, qHTS cell viability counter screen (AID 1346979). Note: nearly all actives have a fitted effect of over 35% in size. An outline of the steps:
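Seeding: 1,500 CHO-K1 cells/well. Rest: 5hr, 37C. Treatment: compounds in DMSO, 16hr. Read: CellTiter-Fluor, 1hr, fluorescence.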

A short description of experiment [16]: Caspase-3/7 induction in CHO-K1 cells by small molecules, qHTS assay (AID 1346980). Note: nearly all actives have a fitted effect of over 15% in size. The method in brief: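 Wild-type cells were seeded at 1,500 per well and settled 5 hr at 37 C, 5% CO2, then exposed to DMSO-dissolved compounds for 17 hr. Caspase-Glo 3/7 reagent was added, and luminescence was read after 30min at room temperature.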
Experiment [17] addresses Nuclear receptor subfamily 1 group I member 2 (Rattus norvegicus) (UniProt Q9R1A7). Kind of experiment: Rat pregnane X receptor (rPXR) activation by small molecules, qHTS assay (AID 1346983). Note: nearly all actives have a fitted effect of over 20% in size. The conditions noted are these: rPXR luciferase reporter cells, One-Glo luminescence, 24 h; hits give high values. An outline of the steps: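 Cell-based rPXR luciferase reporter assay, 2,000 cells per well, rested 5hr at 37 C before compound addition in DMSO, then 24 hr at 37 C. One-Glo reagent was added and luminescence read after 30 min at room temperature.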

The target in experiment [18] is Nuclear receptor subfamily 1 group I member 2 (Homo sapiens) (UniProt O75469). As to the kind of experiment: CYP3A4 induction through human pregnane X receptor (PXR) by small molecules, qHTS assay (AID 1346984). Note: nearly all actives have a fitted effect of over 40% in size. The method in brief:
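DPX-2 reporter cells; 24h cpd, 37C; Luciferin-IPA 3uM final x3h; One-Glo 30 min RT; lumi read.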

Experiment [19] has the same target. As to the kind of experiment: Human pregnane X receptor (PXR) activation by small molecules, qHTS assay (AID 1346985). Note: nearly all actives have a fitted effect of over 40% in size. The method in brief: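 DPX-2 cells (HepG2 co-transfected with a PXR response element and a CYP3A4-promoter luciferase construct) were seeded at 2,000 per well, rested 5 hr at 37C, then exposed to DMSO-dissolved compounds for 24 hr. Activation was read as luciferase luminescence.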
% is set by controls: 0 for no effect and ±100 for the full control effect.

Progesterone receptor (Homo sapiens), sequence (P06401 whole entry, looked up): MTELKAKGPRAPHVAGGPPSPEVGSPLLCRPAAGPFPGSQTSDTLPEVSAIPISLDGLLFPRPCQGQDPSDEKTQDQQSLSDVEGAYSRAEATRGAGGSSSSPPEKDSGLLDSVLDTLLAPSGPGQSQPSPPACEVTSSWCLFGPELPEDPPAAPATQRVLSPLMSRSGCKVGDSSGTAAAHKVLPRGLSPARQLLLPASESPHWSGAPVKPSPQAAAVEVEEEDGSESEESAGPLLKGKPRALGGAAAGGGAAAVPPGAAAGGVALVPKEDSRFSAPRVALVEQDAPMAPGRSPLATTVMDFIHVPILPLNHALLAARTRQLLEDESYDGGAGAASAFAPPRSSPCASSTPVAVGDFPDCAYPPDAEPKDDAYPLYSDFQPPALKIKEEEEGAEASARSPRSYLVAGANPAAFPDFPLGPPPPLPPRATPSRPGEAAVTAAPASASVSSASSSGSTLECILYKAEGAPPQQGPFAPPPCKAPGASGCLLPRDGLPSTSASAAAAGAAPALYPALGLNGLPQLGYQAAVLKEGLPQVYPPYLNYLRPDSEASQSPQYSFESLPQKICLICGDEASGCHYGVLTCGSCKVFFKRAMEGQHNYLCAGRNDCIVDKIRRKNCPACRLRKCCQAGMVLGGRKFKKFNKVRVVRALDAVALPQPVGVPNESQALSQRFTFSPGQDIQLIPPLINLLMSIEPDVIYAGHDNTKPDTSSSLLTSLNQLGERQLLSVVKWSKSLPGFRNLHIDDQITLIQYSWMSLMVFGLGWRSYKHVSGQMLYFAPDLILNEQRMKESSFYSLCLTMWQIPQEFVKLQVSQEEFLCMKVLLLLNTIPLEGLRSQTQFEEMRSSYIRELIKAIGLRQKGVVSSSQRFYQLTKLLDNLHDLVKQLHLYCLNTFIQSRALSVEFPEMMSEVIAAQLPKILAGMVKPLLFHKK
Thyrotropin-releasing hormone receptor (Homo sapiens), sequence (P34981 whole entry, looked up): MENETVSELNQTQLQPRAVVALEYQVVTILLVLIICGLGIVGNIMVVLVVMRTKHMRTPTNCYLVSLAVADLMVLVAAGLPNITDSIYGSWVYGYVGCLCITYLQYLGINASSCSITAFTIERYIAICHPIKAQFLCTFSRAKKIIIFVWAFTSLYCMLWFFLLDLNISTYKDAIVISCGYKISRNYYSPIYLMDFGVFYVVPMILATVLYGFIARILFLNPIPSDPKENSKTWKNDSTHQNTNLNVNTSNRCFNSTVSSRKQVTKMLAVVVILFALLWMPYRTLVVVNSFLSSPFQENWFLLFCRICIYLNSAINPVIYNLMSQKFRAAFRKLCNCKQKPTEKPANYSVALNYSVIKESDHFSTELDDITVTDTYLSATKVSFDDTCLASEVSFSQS
Nuclear receptor subfamily 1 group I member 2 (Rattus norvegicus), sequence (Q9R1A7 whole entry, looked up): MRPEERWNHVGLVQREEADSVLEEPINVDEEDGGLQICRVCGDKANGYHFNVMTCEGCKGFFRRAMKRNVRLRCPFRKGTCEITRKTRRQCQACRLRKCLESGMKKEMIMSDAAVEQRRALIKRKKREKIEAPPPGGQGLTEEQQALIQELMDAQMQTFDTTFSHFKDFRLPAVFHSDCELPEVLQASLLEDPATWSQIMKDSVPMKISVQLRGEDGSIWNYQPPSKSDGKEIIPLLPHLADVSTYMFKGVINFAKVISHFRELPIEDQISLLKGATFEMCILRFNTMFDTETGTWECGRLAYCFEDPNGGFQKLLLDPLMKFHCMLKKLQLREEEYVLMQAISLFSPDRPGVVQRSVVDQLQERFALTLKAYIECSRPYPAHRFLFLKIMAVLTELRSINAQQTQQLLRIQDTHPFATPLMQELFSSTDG
Nuclear receptor subfamily 1 group I member 2 (Homo sapiens), sequence (O75469 whole entry, looked up): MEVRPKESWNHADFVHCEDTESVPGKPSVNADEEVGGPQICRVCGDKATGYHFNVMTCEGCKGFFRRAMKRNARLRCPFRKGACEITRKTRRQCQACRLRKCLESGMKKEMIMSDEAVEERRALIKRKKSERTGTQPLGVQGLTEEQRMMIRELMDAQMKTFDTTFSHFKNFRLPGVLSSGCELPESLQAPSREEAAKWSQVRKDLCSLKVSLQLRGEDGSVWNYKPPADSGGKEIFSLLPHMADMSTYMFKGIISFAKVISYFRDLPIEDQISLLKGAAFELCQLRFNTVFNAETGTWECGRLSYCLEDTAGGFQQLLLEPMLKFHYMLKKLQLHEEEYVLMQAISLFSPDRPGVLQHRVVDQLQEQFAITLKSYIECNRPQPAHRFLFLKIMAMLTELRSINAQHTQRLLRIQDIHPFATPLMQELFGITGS

As to `CCCCNC(=O)NCCCC`, the Potency result in experiment [1], in experiment [2], in [3], in experiment [4], in experiment [9] and in experiment [10] was “inactive” each time. The Potency entry in experiment [11] is “inactive”. Moreover, the molecule was called inactive in experiment [5], in experiment [6], in experiment [7] and in experiment [8].
As for `CC(C)c1cc2c(cc1S(=O)(=O)O)[C@@]1(C)CCC[C@@](C)(C(=O)O)[C@@H]1CC2`, the Potency result in experiment [1], in experiment [2], in experiment [12], in experiment [3], in [4] and in [13] was “inactive” in each case. The Potency result in experiment [9], in experiment [14], in experiment [15], in [10], in experiment [11] and in [18] was “inactive” in each case. The Potency result in [19] was “inactive”. The call in experiment [5], in experiment [6], in experiment [7], in experiment [8] and in experiment [16] was inactive. For the same molecule, the max activation in experiment [17] is 2.4%.
Consider `CN1CC(=O)NC1=N`, for which the Potency entry in experiment [1], in experiment [2], in experiment [12], in [3], in experiment [4] and in experiment [13] was “inactive” in each case. In addition, the Potency entry in experiment [9], in experiment [15], in experiment [10], in [11], in experiment [18] and in experiment [19] was “inactive” each time. For the same molecule, the result in [5], in experiment [6], in [7], in experiment [8] and in experiment [16] was inactive. Also, in experiment [17], the max activation is -5.88%.
With `CCc1nccnc1CC`, in [1], the activity change, negative = inhibition was 0.0688% [at 19 µM]. Further, the activity change, negative = cytotoxicity is 1.02% [at 19 µM] in [2]; -10.8% [at 19 µM] in [4]; 3.37% [at 15.8 µM] in experiment [5]; -1.38% [at 19 µM] in experiment [9]; -4.23% [at 19 µM] in experiment [10]. Also, the Potency result in experiment [12], in [3] and in experiment [15] was “inactive” in each case. For the same molecule, the viability change, negative = cytotoxic in experiment [13] was 4.47% [at 15.8 µM]. For the same molecule, the activation in experiment [6] is 1.18% [at 15.8 µM]; in experiment [8] it was 0.11% [at 11.8 µM]; in [11] it was -0.742% [at 19 µM]. The activity, negative = inhibition in experiment [7] is 3.49% [at 10.5 µM]. Moreover, in experiment [16], the caspase-3/7 activation is -0.427% [at 19 µM].
In the case of `CC(=O)OCC(=O)[C@@]1(O)CCC2C3CCC4=CC(=O)CC[C@]4(C)C3[C@@H](O)C[C@@]21C` (stereo not given in full), the Potency result in experiment [1], in experiment [2], in [3], in experiment [4], in experiment [13] and in experiment [9] was “inactive” each time. The Potency result in [15], in [10] and in experiment [11] was “inactive” throughout. Also, the molecule was called inactive in experiment [5], in experiment [6] and in [16].
Turning to `CCN1CCC[C@H]1CNC(=O)c1cc(S(N)(=O)=O)ccc1OC`, the Potency entry in experiment [1], in experiment [2], in experiment [12], in experiment [3], in experiment [4] and in experiment [13] was “inactive” throughout. For the same molecule, the Potency entry in experiment [9], in experiment [15] and in experiment [10] was “inactive” in each case. Moreover, the outcome in experiment [5], in experiment [6], in experiment [7], in experiment [8] and in experiment [16] was inactive. Further, in experiment [17], the max activation is -2.59%.
As to `O=C1CCCCCCCCCCCN1`, the Potency entry in experiment [1], in experiment [2], in [3], in experiment [4], in experiment [13] and in [9] was “inactive” throughout. Moreover, the Potency entry in [14], in [15] and in experiment [10] was “inactive” in each case. Also, the call in experiment [5], in experiment [6], in experiment [7], in experiment [8] and in experiment [16] was inactive. The Potency in [11] was 48.5 µM (active) and 27.3 µM (active).
As for `COC(=O)NN`, the Potency result in experiment [1], in experiment [2], in experiment [12], in experiment [3], in [4] and in experiment [13] was “inactive” each time. Further, the Potency result in [14], in experiment [15], in [10] and in experiment [11] was “inactive” throughout. The molecule was classed as inactive in experiment [5], in experiment [6], in [7], in [8] and in experiment [16].
